High-throughput results (PubChem)
TIM10 inh: TIM10 yeast growth inhibition | inhibition, % at 10 µM | 330,000 tested, 1.4% active | S. cerevisiae TIM10 strain growth, BacTiter-Glo luminescence, 24 h;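 active = inhibition of 40% or more at the single tested concentration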;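 also: wild-type TIM10 isogenic control strain grown at permissive 25 °C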
tim10-1 inh: inhibits growth of tim10-1 mutant yeast; S. cerevisiae tim10-1 ts strain growth, BacTiter-Glo, 24 h; inhibition, % at 20 µM; 330,000 tested, 2.2% active;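 active = inhibition of at least 40%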;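 also: mutant grown at 25 °C; 0% = DMSO wells with yeast and 100% = wells holding no yeast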
PfHsp90 set2: reduces growth (ATP signal) of yeast expressing P. falciparum Hsp90; inhibition, % at 9.4 µM; S. cerevisiae expressing PfHsp90, BacTiter-Glo ATP, 48 h; yeast lacking PDR1 and PDR3 efflux regulators; 310,000 tested, 0.32% active;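 active = every replicate shows inhibition above about 80%, whatever the replicate mean, limit read from the data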;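 also: 0% = DMSO neutral controls and 100% = 20 µM radicicol positive controls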
NALP3 yeast inh: blocks the NALP3 inflammasome reconstituted in yeast; Yeast reconstituted NLRP3/ASC/caspase-1, beta-gal luminescence, 24 h; inhibition, % at 10 µM; 330,000 tested, 0.39% active;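 active = inhibition of 50% or more; inactive = inhibition below 50%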;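 also: plate controls were induced DMSO wells for no effect and uninduced yeast grown without galactose for full effect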
tim23-1 inh: inhibits growth of tim23-1 mutant yeast. S. cerevisiae tim23-1 growth, BacTiter-Glo luminescence, 24 h. inhibition, % at 20 µM. 330,000 tested, 1.3% active;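 active = growth inhibition of the mutant yeast at or above 50%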;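 also: temperature-sensitive mutant grown at 25 °C; plate controls were DMSO-treated mutant yeast for no effect and medium wells lacking yeast for full effect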
NALP1 yeast inh: NALP1 inhibition | S. cerevisiae NALP1/ASC/caspase-1 growth, X-gal OD620, 72 h | inhibition, % at 10 µM | 280,000 tested, 0.61% active | AID 2071; in the data active = inhibition mostly above about 24%, no sharp cut-off; inactive = mostly below about 32%
An asterisk follows results filed as active. An excerpt weighted towards active compounds, which were near 4.2% of everything screened.

Screening CCOC(=O)c1c(C)[nH]c(C)c1S(=O)(=O)NCc1ccccc1C returned TIM10 inh 4, tim10-1 inh -2, PfHsp90 set2 23, NALP3 yeast inh 3, tim23-1 inh -1 and NALP1 yeast inh 11.
`COc1cccc2cc(C(=O)NCc3ccc(Cl)cc3)c(=O)oc12` gave TIM10 inh 17, tim10-1 inh 22, PfHsp90 set2 -1, NALP3 yeast inh -6, tim23-1 inh 19 and NALP1 yeast inh 37*.
OCCOCCn1c(C2CCCN2c2nc(-c3ccc(F)cc3)cs2)nc2cc(C(F)(F)F)ccc21 (stereo not given) was read as TIM10 inh -36, tim10-1 inh 28, PfHsp90 set2 108*, NALP3 yeast inh 2 and tim23-1 inh 23.
Screening CCCCOC(=O)Nc1nnc(CC)s1 returned TIM10 inh 14, tim10-1 inh 3, PfHsp90 set2 5, NALP3 yeast inh 33, tim23-1 inh 13 and NALP1 yeast inh 43*.
Screening O=[N+]([O-])c1ccc(/C=N/Nc2ncccc2[N+](=O)[O-])s1 returned TIM10 inh 14, tim10-1 inh 23, PfHsp90 set2 2, NALP3 yeast inh 1 and tim23-1 inh 3.
`CS(=O)(=O)N1CCN(c2ccccc2NC(=O)C(c2ccccc2)c2ccccc2)CC1` gave TIM10 inh 25, tim10-1 inh 24, PfHsp90 set2 15, NALP3 yeast inh -5, tim23-1 inh 21 and NALP1 yeast inh 43*.
`COc1cccc(OC)c1C(=O)Nc1cccc(C(C)=O)c1` gave TIM10 inh -6, tim10-1 inh 16, PfHsp90 set2 5, NALP3 yeast inh 9, tim23-1 inh 2 and NALP1 yeast inh 10.
For O=C(CCCc1nc2ccccc2s1)NCc1ccc(F)cc1 the results were TIM10 inh 8, tim10-1 inh 0, PfHsp90 set2 -7, NALP3 yeast inh 25, tim23-1 inh 7 and NALP1 yeast inh 30.
For N/C(=N\OC(=O)c1ccccc1Cl)c1cccnc1 the results were TIM10 inh 13, tim10-1 inh 10, PfHsp90 set2 -11, NALP3 yeast inh 11, tim23-1 inh 15 and NALP1 yeast inh 11.
`Nc1c(Cl)ncnc1N/N=C/c1ccccn1` gave NALP1 yeast inh 94*.
c1cncc(CNc2nc(-c3cccnc3)nc3ccccc23)c1 was read as TIM10 inh -14, tim10-1 inh 13, PfHsp90 set2 -6, NALP3 yeast inh 15, tim23-1 inh 20 and NALP1 yeast inh 11.
Screening CSC(=S)NN=C(C)c1cccc(C)n1 returned PfHsp90 set2 105*.
COc1cccc(/C=N/NC(=O)C(C)Sc2ccccc2)c1 (stereo not given) was read as TIM10 inh -11, tim10-1 inh 18, PfHsp90 set2 12, NALP3 yeast inh 22, tim23-1 inh -11 and NALP1 yeast inh 30*.
`COC(CNC(=O)c1cccc2c1C(=O)N(Cc1cccnc1)C2)OC` gave TIM10 inh 6, tim10-1 inh 13, NALP3 yeast inh -2, tim23-1 inh -5 and NALP1 yeast inh 41*.
CCOc1cc(CNc2ccccc2)cc(Br)c1OCc1ccc(F)cc1 was read as TIM10 inh 8, tim10-1 inh 14, PfHsp90 set2 16, NALP3 yeast inh 3, tim23-1 inh 9 and NALP1 yeast inh 43*.
For O=C(Cn1cc(C(F)(F)F)ccc1=O)N1CCc2ccccc21 the results were TIM10 inh 1, tim10-1 inh -2, PfHsp90 set2 -3, NALP3 yeast inh 4 and tim23-1 inh 6.
Screening CCn1c(/C=C\c2ccccc2C)nc2ccccc2c1=O returned TIM10 inh 21, tim10-1 inh 26, PfHsp90 set2 -16, NALP3 yeast inh 8, tim23-1 inh 19 and NALP1 yeast inh 5.
`N#Cc1c(NC(=O)c2ccccc2Cl)n(Cc2ccccc2)c2nc3ccccc3nc12` gave PfHsp90 set2 11 and NALP1 yeast inh 21.
